C diff HTS: C. difficile growth inhibitors, primary screen, HTS; Clostridium difficile clinical isolate growth, OD600, 24 h; active compounds read low; growth activity, negative = inhibition, % at 16 µg/mL (by protocol); 86,000 compounds, 0.25% hits; AID 1259249, 2017;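 active = mean growth activity at or below -80% and every replicate also at or below -80%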
Large screens that a line does not name were inactive; ! = repeats disagree. The sample as a whole holds a higher share of hits than the screen did.

O=C(NCC[C@H]1CC[C@@H](NC(=O)C2CCCC2)[C@@H](CO)O1)Nc1ccc(Cl)cc1	none
O=C(C[C@@H]1CC[C@H](NC(=O)c2ccncc2)[C@H](CO)O1)NCC1CC1	none
Cn1cnc(S(=O)(=O)N[C@@H]2CC[C@H](CC(=O)NCC3CC3)O[C@@H]2CO)c1	none
CO[C@H]1CN(C)C(=O)c2cc(NC(=O)Nc3ccccc3)ccc2OC[C@H](C)NC[C@H]1C	none
C[C@H]1CN([C@@H](C)CO)S(=O)(=O)c2ccc(/C=C/c3ccccc3)cc2O[C@H]1CN(C)Cc1ccc(C(=O)O)cc1	none
CC(=O)N1[C@@H]2Cn3c(ccc(C4=CCCCC4)c3=O)[C@H]1[C@@H](C(=O)NCc1cc(F)cc(F)c1)[C@@H]2CO	none
O=S(=O)(c1ccc(F)cc1)N1C[C@@H]2N[C@H](C1)C2c1ccc(/C=C/c2ccccc2)cc1 (stereo partly drawn)	C diff HTS -99!
O=C(NCC[C@@H]1CC[C@@H](NC(=O)C2CC2)[C@@H](CO)O1)Nc1ccc(Cl)cc1	none
COc1ccc(NC(=O)N(C)C[C@H]2Oc3ccc(NC(=O)NC(C)C)cc3CC(=O)N([C@H](C)CO)C[C@@H]2C)cc1	none
O=C(NCC[C@@H]1CC[C@@H](NC(=O)C2CCC2)[C@@H](CO)O1)Nc1ccc(Cl)cc1	none
CNC[C@H]1Oc2c(NC(=O)Nc3c(C)noc3C)cccc2C(=O)N([C@H](C)CO)C[C@@H]1C	none
C[C@@H]1CCCCO[C@H](CN(C)S(=O)(=O)c2ccc(Cl)cc2)[C@H](C)CN([C@H](C)CO)C(=O)c2cc(NC(=O)c3ccncc3)ccc2O1	none
C[C@@H]1CN([C@H](C)CO)S(=O)(=O)c2ccc(/C=C/c3ccccc3)cc2O[C@H]1CN(C)Cc1ccc(C(=O)O)cc1	C diff HTS -98
CN(C)CC(=O)Nc1ccc2c(c1)[C@H]1C[C@H](CC(=O)N3CCN(C)CC3)O[C@H](CO)[C@H]1O2	none
CCCNC(=O)N1CC2(CCN(CC3CC3)CC2)c2c([nH]c3cc(OC)ccc23)[C@@H]1CO	none
C[C@@H]1CN([C@H](C)CO)C(=O)Cc2cc(NC(=O)CCC(F)(F)F)ccc2O[C@H]1CN(C)S(=O)(=O)c1cn(C)cn1	none
O=C(NCC[C@@H]1CC[C@@H](NC(=O)C2CC2)[C@@H](CO)O1)Nc1ccc(C(F)(F)F)cc1	C diff HTS -85
Fc1ccccc1CN1[C@@H]2CNC[C@H]1C2c1ccc(-c2ccccc2)cc1 (stereo partly drawn)	none
Cc1ccc(-c2ccc([C@@H]3[C@@H]4CN(Cc5ccccc5F)C[C@H]3N4)cc2)cc1	C diff HTS -101
CO[C@H]1CN(C)C(=O)c2cc(NC(=O)Nc3ccc(Cl)cc3)ccc2OC[C@@H](C)NC[C@@H]1C	none
O=C(NCC[C@H]1CC[C@H](NC(=O)C2CC2)[C@@H](CO)O1)Nc1ccc(Cl)cc1	none
C[C@@H]1CN([C@@H](C)CO)C(=O)Cc2cc(N(C)C)ccc2O[C@@H]1CN(C)Cc1ccc(-c2ccccc2)cc1	none
Cc1noc(C)c1S(=O)(=O)N(C)C[C@@H]1Oc2ccc(NC(=O)Cc3ccccc3)cc2CC(=O)N([C@@H](C)CO)C[C@H]1C	none
COCC(=O)N(C[C@@H]1N[C@@H](CO)[C@@H]1c1ccc(-c2ccccc2)cc1)C(C)C	none
Cc1cccc(-c2ccc(C3[C@@H]4CN(Cc5ccccc5F)C[C@H]3N4)cc2)c1 (stereo partly drawn)	C diff HTS -98
O=C(Nc1ccc(C(F)(F)F)cc1)N[C@H]1CC[C@H](CCNC(=O)c2ccccc2F)O[C@@H]1CO	none
CN(C)C(=O)c1cccc(-c2ccc(C3[C@@H]4CN(Cc5ccccc5F)C[C@H]3N4)cc2)c1 (stereo partly drawn)	none
Cc1ccc(-c2ccc(C3[C@H]4CNC[C@@H]3N4Cc3ccccc3F)cc2)cc1 (stereo partly drawn)	none
CCCC(=O)N1CCC2(CC1)CN(S(=O)(=O)c1ccc(C)cc1)[C@H](CO)c1[nH]c3cc(OC)ccc3c12	none
O=C(NCC[C@@H]1CC[C@H](NC(=O)C2CC2)[C@H](CO)O1)Nc1ccc(C(F)(F)F)cc1	C diff HTS -95
CC(C)NC(=O)Nc1ccc2c(c1)C(=O)N(C)[C@H]1CC[C@H](CC(=O)Nc3ccccc3)O[C@@H]1CO2	none
O=S(=O)(c1ccccc1)N1C[C@@H]2N[C@H](C1)C2c1ccc(-c2ccccc2)cc1 (stereo partly drawn)	none
O=C(c1ccc2c(c1)OCO2)N1C[C@@H]2N[C@H](C1)C2c1ccc(/C=C/c2ccccc2)cc1 (stereo partly drawn)	none
C[C@@H]1CN([C@H](C)CO)S(=O)(=O)c2ccc(C#Cc3cccc(F)c3)cc2O[C@H]1CN(C)C(=O)CN1CCOCC1	none
CN(C)CC(=O)N[C@H]1CC[C@H](CCNC(=O)Nc2ccc(C(F)(F)F)cc2)O[C@H]1CO	C diff HTS -94
Cc1cccc(-c2ccc(C3[C@@H]4CN(Cc5cccnc5)C[C@H]3N4)cc2)c1 (stereo partly drawn)	none

Screening data from PubChem.
